Measured values as given in PubChem BioAssay AID1159580 (chemical genetic matrix, 2015).
The campaign covered roughly 5,500 compounds. About 2,000 (36%) were called active. About 18% were inconclusive and are not listed. Cut-off read from the data, not from the text of the source: active = normalized growth mostly below about 0.91 (no sharp cut-off); inconclusive = no clear call, values can overlap the other calls; inactive = mostly above about 0.92. The list shows a part of the results.

Assay: chemical genetic growth profiling, strain panel (AID 1159580);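 note: tested at 20 µM; growth read once vehicle control cultures reached saturation at 30 °C; 1 = growth at the plate median or of vehicle wells; lower values mean less growth of the strain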
Conditions: growth OD
[1] = S. cerevisiae deletion strains, locus YAL013W, strain DEP1, active compounds read low
[2] = S. cerevisiae deletion strains, locus YBR229C, strain ROT2, active compounds read low
[3] = S. cerevisiae deletion strains, locus YDL101C, strain DUN1, active compounds read low
[4] = S. cerevisiae deletion strains, locus YDL134C, strain PPH21, active compounds read low
[5] = S. cerevisiae deletion strains, locus YDR150W, strain NUM1, active compounds read low
[6] = S. cerevisiae deletion strains, locus YEL061C, strain CIN8, active compounds read low
[7] = S. cerevisiae deletion strains, locus YHR030C, strain SLT2, active compounds read low
[8] = S. cerevisiae deletion strains, locus YJR043C, strain POL32, active compounds read low
[9] = S. cerevisiae deletion strains, locus YJR075W, strain HOC1, active compounds read low
[10] = S. cerevisiae deletion strains, locus YLR039C, strain RIC1, active compounds read low
[11] = S. cerevisiae deletion strains, locus YLR262C, strain YPT6, active compounds read low
[12] = S. cerevisiae deletion strains, locus YNL322C, strain KRE1, active compounds read low
[13] = S. cerevisiae deletion strains, locus YPL055C, strain LGE1, active compounds read low

Measured: normalized growth

CC(=O)OC1CC(O)C(C)(C)C2CC(=O)C3(C)C(CCC4(C)C(c5ccoc5)OC(=O)C5OC543)C12C (stereo not drawn)
inactive: [1] 0.996 | S. cerevisiae deletion strains, locus YBR021W, strain FUR4, active compounds read low 0.947 | [2] 0.994 | S. cerevisiae deletion strains, locus YCL029C, strain bik1, active compounds read low 0.987 | S. cerevisiae deletion strains, locus YDL035C, strain GPR1, active compounds read low 0.988 | S. cerevisiae deletion strains, locus YDL074C, strain BRE1, active compounds read low 0.945 | [3] 0.992 | [4] 1.02 | S. cerevisiae deletion strains, locus YDL185W, strain tfp1, active compounds read low 0.995 | S. cerevisiae deletion strains, locus YDL192W, strain arf1, active compounds read low 0.971 | S. cerevisiae deletion strains, locus YDR101C, strain arx1, active compounds read low 0.974 | [5] 1.01 | S. cerevisiae deletion strains, locus YDR162C, strain NBP2, active compounds read low 1.01 | S. cerevisiae deletion strains, locus YDR318W, strain mcm21, active compounds read low 1.01 | S. cerevisiae deletion strains, locus YDR388W, active compounds read low 0.998 | S. cerevisiae deletion strains, locus YDR502C, strain sam2, active compounds read low 0.991 | [6] 1 | S. cerevisiae deletion strains, locus YER110C, active compounds read low 0.985 | S. cerevisiae deletion strains, locus YER155C, strain BEM2, active compounds read low 0.992 | S. cerevisiae deletion strains, locus YER167W, strain BCK2, active compounds read low 0.996 | S. cerevisiae deletion strains, locus YGL078C, strain dbp3, active compounds read low 0.968 | S. cerevisiae deletion strains, locus YGL086W, strain mad1, active compounds read low 0.978 | S. cerevisiae deletion strains, locus YGL248W, strain PDE1, active compounds read low 1.01 | S. cerevisiae deletion strains, locus YGR135W, strain pre9, active compounds read low 1.02 | S. cerevisiae deletion strains, locus YGR229C, strain SMI1, active compounds read low 0.998 | S. cerevisiae deletion strains, locus YGR252W, strain gcn5, active compounds read low 1.04 | [7] 0.995 | S. cerevisiae deletion strains, locus YHR079C, strain IRE1 (second series), active compounds read low 0.988 | S. cerevisiae deletion strains, locus YHR094C, strain hxt1, active compounds read low 0.989 | S. cerevisiae deletion strains, locus YHR129C, strain ARP1, active compounds read low 0.99 | S. cerevisiae deletion strains, locus YHR200W, strain rpn10, active compounds read low 1.01 | S. cerevisiae deletion strains, locus YIL066C, strain RNR3, active compounds read low 1.01 | S. cerevisiae deletion strains, locus YIL073C, strain SPO22, active compounds read low 1.06 | S. cerevisiae deletion strains, locus YIL125W, strain kgd1, active compounds read low 0.997 | S. cerevisiae deletion strains, locus YIR030C, strain dcg1, active compounds read low 0.992 | S. cerevisiae deletion strains, locus YJL095W, strain BCK1, active compounds read low 1.03 | S. cerevisiae deletion strains, locus YJL134W, strain LCB3, active compounds read low 0.988 | S. cerevisiae deletion strains, locus YJL168C, strain set2, active compounds read low 0.995 | S. cerevisiae deletion strains, locus YJL187C, strain SWE1 (second series), active compounds read low 0.996 | [8] 0.989 | [9] 1.01 | S. cerevisiae deletion strains, locus YKL009W, strain mrt4, active compounds read low 0.931 | S. cerevisiae deletion strains, locus YKL068W, active compounds read low 0.996 | S. cerevisiae deletion strains, locus YKL085W, strain MDH1 (second series), active compounds read low 0.999 | S. cerevisiae deletion strains, locus YKL085W, strain MDH1, active compounds read low 0.999 | S. cerevisiae deletion strains, locus YKR001C, strain vps1, active compounds read low 1 | [10] 0.995 | S. cerevisiae deletion strains, locus YLR058C, strain SHM2, active compounds read low 1 | S. cerevisiae deletion strains, locus YLR102C, strain apc9, active compounds read low 0.996 | [11] 1.02 | S. cerevisiae deletion strains, locus YLR268W, strain sec22, active compounds read low 0.96 | S. cerevisiae deletion strains, locus YLR330W, strain CHS5, active compounds read low 1.01 | S. cerevisiae deletion strains, locus YLR342W, strain FKS1 (second series), active compounds read low 1.01 | S. cerevisiae deletion strains, locus YLR371W, strain rom2, active compounds read low 0.99 | S. cerevisiae deletion strains, locus YLR418C, strain cdc73, active compounds read low 0.999 | S. cerevisiae deletion strains, locus YML016C, strain PPZ1, active compounds read low 0.985 | S. cerevisiae deletion strains, locus YML032C, strain rad52, active compounds read low 1.03 | S. cerevisiae deletion strains, locus YML124C, strain tub3, active compounds read low 1 | S. cerevisiae deletion strains, locus YMR078C, strain ctf18, active compounds read low 0.988 | S. cerevisiae deletion strains, locus YMR223W, strain ubp8, active compounds read low 1.01 | S. cerevisiae deletion strains, locus YMR307W, strain GAS1, active compounds read low 0.971 | S. cerevisiae deletion strains, locus YNL067W, strain RPL9B, active compounds read low 1.01 | S. cerevisiae deletion strains, locus YNL233W, strain BNI4, active compounds read low 0.987 | S. cerevisiae deletion strains, locus YNL250W, strain rad50, active compounds read low 0.989 | S. cerevisiae deletion strains, locus YNL271C, strain bni1, active compounds read low 0.983 | S. cerevisiae deletion strains, locus YNL298W, strain CLA4, active compounds read low 0.968 | S. cerevisiae deletion strains, locus YNL307C, strain MCK1, active compounds read low 0.98 | [12] 0.999 | S. cerevisiae deletion strains, locus YNR052C, strain pop2, active compounds read low 0.996 | S. cerevisiae deletion strains, locus YOL006C, strain TOP1, active compounds read low 0.972 | S. cerevisiae deletion strains, locus YOL012C, strain htz1 0.734 | S. cerevisiae deletion strains, locus YOL147C, strain pex11, active compounds read low 0.989 | S. cerevisiae deletion strains, locus YOR061W, strain CKA2, active compounds read low 0.991 | S. cerevisiae deletion strains, locus YOR069W, strain VPS5, active compounds read low 0.985 | S. cerevisiae deletion strains, locus YOR136W, strain idh2, active compounds read low 0.966 | S. cerevisiae deletion strains, locus YOR144C, strain elg1, active compounds read low 0.996 | S. cerevisiae deletion strains, locus YOR184W, strain ser1, active compounds read low 0.982 | S. cerevisiae deletion strains, locus YOR316C, strain cot1, active compounds read low 0.992 | [13] 0.999 | S. cerevisiae deletion strains, locus YPR119W, strain clb2, active compounds read low 0.992 | S. cerevisiae deletion strains, locus YPR141C, strain kar3, active compounds read low 0.987 | S. cerevisiae deletion strains, locus YPR163C, strain tif3, active compounds read low 1 | S. cerevisiae deletion strains, locus YPR167C, strain met16, active compounds read low 0.985 | S. cerevisiae deletion strains, strain wtn01, active compounds read low 0.958 | S. cerevisiae strains, strain wild type, active compounds read low 1

Cc1c(C)c(C)c(CSc2nc3ccccc3[nH]2)c(C)c1C
inactive: [1] 1.01 | [2] 1.02 | S. cerevisiae deletion strains, locus YCL061C, strain MRC1, active compounds read low 1.04 | [3] 1.03 | [4] 1.02 | [5] 1.02 | [6] 1.03 | S. cerevisiae deletion strains, locus YGR078C, strain PAC10, active compounds read low 1.03 | [7] 1.08 | S. cerevisiae deletion strains, locus YHR087W, strain rtc3, active compounds read low 1.04 | S. cerevisiae deletion strains, locus YJL187C, strain SWE1, active compounds read low 1.01 | [8] 1.04 | [9] 1.07 | S. cerevisiae deletion strains, locus YKL190W, strain CNB1, active compounds read low 1.03 | [10] 1.02 | S. cerevisiae deletion strains, locus YLR058C, strain SHM2 (second series), active compounds read low 1.06 | S. cerevisiae deletion strains, locus YLR085C, strain ARP6, active compounds read low 1.01 | [11] 1.03 | S. cerevisiae deletion strains, locus YML094W, strain GIM5, active compounds read low 1.03 | S. cerevisiae deletion strains, locus YMR219W, strain ESC1, active compounds read low 1.01 | S. cerevisiae deletion strains, locus YMR263W, strain SAP30, active compounds read low 1.03 | S. cerevisiae deletion strains, locus YNL153C, strain GIM3, active compounds read low 1.05 | S. cerevisiae deletion strains, locus YNL298W, strain CLA4 (second series), active compounds read low 1.05 | [12] 1.02 | S. cerevisiae deletion strains, locus YNR030W, strain Alg12, active compounds read low 1.03 | [13] 1.08 | S. cerevisiae deletion strains, locus YPL241C, strain CIN2, active compounds read low 1.03 | S. cerevisiae deletion strains, locus YPR135W, strain CTF4, active compounds read low 1.26
